Assay results published in the supplement of paper PMC12532568.
Counter-ions that a name gives are not always drawn.

System: Danio rerio larvae Tg(actc1b:ZsGreen-LC3), 3 dpf
Assay: LC3 puncta relative area vs vehicle, with NH4Cl (autophagic flux) (log2 fold change); higher = more autophagy
Details: 10 µM; treatment time 16 h; NH4Cl: + 100 mM, 4 h
Experimental: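 Transgenic Tg(actc1b:ZsGreen-map1lc3) zebrafish larvae (2 dpf) were treated for 16 h with Tocris library compounds at 10 µM (n = 12 larvae per compound). Skeletal-muscle LC3 puncta area relative to body area was measured by high-content confocal imaging before and after 4 h of 100 mM NH4Cl (autophagic flux), normalised to vehicle (DMSO), and reported as log2 fold change.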

SMILES | LC3 puncta (log2)
N=C(N)NN [Aminoguanidine hydrochloride] | 0.662
O=C1CCCN1CC#CCN1CCCC1 [Oxotremorine sesquifumarate] | 0.192
c1ccc2c(c1)OCC(C1=NCCN1)O2 (configuration not stated) [Idazoxan hydrochloride] | 0.662
C=CCN1CC[C@]23c4c5ccc(O)c4O[C@H]2C(=O)CC[C@@]3(O)[C@H]1C5 [Naloxone hydrochloride] | 0.232
c1ccc(CC(c2ccccc2)N2CCCCC2)cc1 (configuration not stated) [(?)-1-(1,2-Diphenylethyl)piperidine maleate] | 0.216
c1ccc2c(c1)[I+]c1ccccc1-2 [Diphenyleneiodonium chloride] | 0.545
S=C=Nc1cccc(C2(N3CCCCC3)CCCCC2)c1 [Metaphit] | 0.576
CCCN(CCC)[C@@H]1CCc2c(OC)cccc2[C@@H]1C [(+)-UH 232 maleate] | 0.738
C=CCN1C[C@H](C)N([C@H](c2ccc(C(=O)N(CC)CC)cc2)c2cccc(OC)c2)C[C@H]1C | 0.846
Fc1ccc(C(OCCN2CCN(C/C=C/c3ccccc3)CC2)c2ccc(F)cc2)cc1 | 0.995
c1ccc2nc(N3CCNCC3)ccc2c1 [Quipazine dimaleate] | 0.278
Cc1onc(O)c1C[C@H](N)C(=O)O | 0.29
c1ccc(C2CNCc3ccccc32)cc1 (configuration not stated) [4-Phenyl-1,2,3,4-tetrahydroisoquinoline hydrochloride] | 0.39
CCCN[C@@H]1CCc2c(OC)cccc2[C@@H]1C [(+)-AJ 76 hydrochloride] | 0.353
CC(C)C[C@H]1C(=O)N2CCC[C@H]2[C@]2(O)O[C@](NC(=O)[C@@H]3C=C4c5cccc6[nH]c(Br)c(c56)C[C@H]4N(C)C3)(C(C)C)C(=O)N12 [Bromocriptine mesylate] | 0.623
CN1C(=O)CCS(=O)(=O)C1c1ccc(Cl)cc1 (configuration not stated) [Chlormezanone] | 0.287
Cc1onc(O)c1CC(N)C(=O)O (racemic) | 0.2
C=C(C)[C@H]1CN[C@H](C(=O)O)[C@H]1CC(=O)O [Kainic acid] | 0.23
CN1C[C@H](CNC(=O)OCc2ccccc2)C[C@@H]2c3cccc4c3c(cn4C)C[C@H]21 [Metergoline] | 0.408
OC1CCCCC1N1CCC(c2ccccc2)CC1 (configuration not stated) [(?)-Vesamicol hydrochloride] | 0.751
Cc1cc(C)cc(C(=O)OC2C[C@H]3CC[C@@H](C2)N3C)c1 (some centres not stated) [Tropanyl-3,5-dimethylbenzoate] | 0.418
Oc1ccc2c3c1O[C@H]1c4c(c5ccccc5n4Cc4ccccc4)C[C@@]4(O)C(C2)N(CC2CC2)CC[C@]314 [N-Benzylnaltrindole hydrochloride] | 0.945
NCC(CS(=O)(=O)O)c1ccc(Cl)cc1 (configuration not stated) [Saclofen] | -0.0138
NCCc1c[nH]c2ccc(C(N)=O)cc12 [5-Carboxamidotryptamine maleate] | 0.571
CCC(Oc1ccc(Cl)cc1)C(=O)OC1C[C@H]2CC[C@@H](C1)N2C (some centres not stated) [SM-21 maleate] | 0.294
Cc1ccc(C[N+](C)(C)C)o1 [5-Methylfurmethiodide] | 0.316
S=C(NC1CCCCC1)N1CCC(c2cnc[nH]2)CC1 [Thioperamide] | 0.48
